Results published in PubChem BioAssay (NCI).
The panel holds about 83,000 compounds, 20% with a hit somewhere; the sample as a whole holds those more often.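 Plates (96-well) were seeded with cells, treated with compound at one concentration, and incubated for 48 hours before percent growth was determined.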 The source made the active and inactive calls. How the source made its calls: active means growth percent below 10; inactive means the rest.

Tests used:
Assay in all cases: NCI-60 one-dose screen, 48 h (100 = growth as untreated, 0 = no growth, -100 = all killed)
EKVX NSCLC = conditions: 10 µM unless noted
SN12C renal = conditions: 10 µM unless noted
UO-31 renal = conditions: 10 µM unless noted
TK-10 renal = conditions: 10 µM unless noted
ACHN renal = conditions: 10 µM unless noted
CAKI-1 renal = conditions: 10 µM
CCRF-CEM leukemia = conditions: 10 µM unless noted
MOLT-4 leukemia = conditions: 10 µM unless noted
SR leukemia = conditions: 10 µM unless noted
RPMI-8226 leukemia = conditions: 10 µM unless noted
OVCAR-8 ovarian = conditions: 10 µM unless noted
OVCAR-5 ovarian = conditions: 10 µM unless noted
OVCAR-4 ovarian = conditions: 10 µM unless noted
SK-OV-3 ovarian = conditions: 10 µM unless noted
IGROV1 ovarian = conditions: 10 µM unless noted
HS 578T breast = conditions: 10 µM unless noted
NCI/ADR-RES ovarian = conditions: 10 µM unless noted
A498 renal = conditions: 10 µM unless noted

Measured: growth

CN1CCN(c2nc(-c3csc(-c4ccncc4)n3)cc3ccccc23)CC1
inactive: EKVX NSCLC 73.5% | SN12C renal 70.4% | UO-31 renal 71.4% | TK-10 renal 75.9% | ACHN renal 54.7% | CAKI-1 renal 58.7% | CCRF-CEM leukemia 26.5% | MOLT-4 leukemia 40.6% | RPMI-8226 leukemia 47.1% | OVCAR-8 ovarian 84% | OVCAR-5 ovarian 76.1% | OVCAR-4 ovarian 84.9% | SK-OV-3 ovarian 86.4% | IGROV1 ovarian 56.8% | HS 578T breast 66.1% | NCI/ADR-RES ovarian 68%
active: SR leukemia -18.2%

COCCOc1ccc(-c2csc(NC(=O)CN3CCN(CCO)CC3)n2)cc1NS(=O)(=O)c1cccc2c(N(C)C)cccc12
inactive: EKVX NSCLC 80.5% | SN12C renal 81.1% | UO-31 renal 65.3% | TK-10 renal 107% | ACHN renal 85.8% | CAKI-1 renal 92% | A498 renal 79.4% | CCRF-CEM leukemia 46.3% | RPMI-8226 leukemia 54.6% | OVCAR-8 ovarian 81.2% | OVCAR-5 ovarian 94.2% | OVCAR-4 ovarian 96% | IGROV1 ovarian 82.9% | HS 578T breast 70.1% | NCI/ADR-RES ovarian 97.2%

Cn1cc(-c2nn3c(=O)cc(-c4ccccc4)nc3s2)c2cc(F)ccc21
inactive: EKVX NSCLC 64.3% | SN12C renal 69.6% | UO-31 renal 57.1% | TK-10 renal 85.6% | ACHN renal 37.7% | CAKI-1 renal 31.6% | A498 renal 62.5% | CCRF-CEM leukemia 52.8% | RPMI-8226 leukemia 69.2% | OVCAR-8 ovarian 36.6% | OVCAR-5 ovarian 75.1% | OVCAR-4 ovarian 47.5% | SK-OV-3 ovarian 68.4% | IGROV1 ovarian 65.2% | HS 578T breast 60.9% | NCI/ADR-RES ovarian 42.2%
